# Compounds with a hit are over-represented: about 4.8% of the library has one in this group of screens.
# SUMO Mot1 rescue: SUMOylation pathway inhibition by Mot1-301 growth rescue | S. cerevisiae Mot1-301 growth rescue, ATP luminescence, 38.5C; percent above DMSO median, 100 means doubled | growth rescue, % at 18.8 µM | actives 1% (n = 320,000);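 active = every valid replicate shows activation above 250% relative to neutral control wells; inactive = the rest, any valid replicate at or below 250%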;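 note: OY570 slx delta 5 strain wells were the positive control but not used for scaling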
# HIF activator: HIF pathway transcriptional activation | activation, % at 7.5 µM (by protocol) | U2OS HRE-luciferase reporter, luminescence; normalized: DMSO 0%, desferrioxamine 100% | AID 1910 | actives 0.32% (n = 300,000);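 active = mean activation of at least 10% of the iron chelator positive control signal, with at least half of replicates also reaching 10%; inconclusive = mean and replicate majority disagree about reaching 10%; inactive = mean and most replicates under 10%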
# ALR inh: human ALR oxidase inhibition via reduced H2O2; inhibition, % (concentration not given with the values); actives 3.8% (n = 290,000); P55789; purified ALR, DTT oxidation, H2O2 HRP-luminol luminescence;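 active = mean replicate inhibition above about 79%, with every replicate also reaching it, limit read from the data; inconclusive = only one of the two criteria met; inactive = mean below limit and not every replicate reaching it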
# Target sequence (P55789 whole entry, looked up): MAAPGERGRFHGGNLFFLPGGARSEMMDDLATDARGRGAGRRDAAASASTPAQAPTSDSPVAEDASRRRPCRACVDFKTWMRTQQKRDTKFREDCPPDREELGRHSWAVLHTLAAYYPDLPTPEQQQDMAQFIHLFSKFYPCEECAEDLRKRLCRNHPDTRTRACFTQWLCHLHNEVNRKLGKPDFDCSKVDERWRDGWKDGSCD
# AI-2 QS mod: Vibrio harveyi AI-2 quorum sensing modulation; Vibrio harveyi JMH597 AI-2 luminescence/OD600 ratio, 9 h; stronger effect = lower value; strain lacks LuxN and CqsS sensors; 0 = neutral-control median; activity change, % at 7.5 µM; actives 0.4% (n = 300,000); AID 2094; in the data active = activity change below about -75%, passing the limit was not always enough; inconclusive = no clear call, values can overlap the other calls;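 note: luminescence divided by OD600 gain over 9 h not by final OD600 alone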
# * hit, by the source's call; ? = inconclusive; · = no result given.
SMILES,SUMO Mot1 rescue,HIF activator,ALR inh,AI-2 QS mod
COC(=O)CSc1cnc2ccccc2n1,154,0,0,33
Cc1ccc(NC(=S)NNC(=O)c2cn(C)nc2C)cc1,-17,2,97*,4
O=C(NC(=S)NC12CC3CC(CC(C3)C1)C2)c1ccc(F)cc1,35,·,·,·
COc1cc(/C=C/C(=O)c2cccc([N+](=O)[O-])c2)cc(OC)c1OC,13,1,96*,2
O=C(CSc1nc2[nH]c(=O)cc(O)c2s1)Nc1nccs1,0,·,95*,·
CC(C)c1ccc(/C=N/Nc2ccc(C(=O)O)cc2)cc1,-20,-3,98*,-12
O=C(NCCN1CCN(c2ccccc2F)CC1)C1CCCN(S(=O)(=O)c2cnc[nH]2)C1 (stereo unspecified),5,·,88*,21
CN(CC(=O)Nc1ccccc1Br)C(=O)Cn1[nH]c(=O)c2ccccc2c1=O,-1,·,·,·
Cc1cccc[n+]1CC(=O)Nc1ccccc1,-20,0,-2,-5
Cc1cccc(NS(=O)(=O)c2c(C)nc3scc(C)n3c2=O)c1,-10,0,-1,14
Cn1cnc2cc(NCc3ccccc3O)ccc21,-9,2,87*,-19
O=C(CSC1=NC(=O)C(c2ccccc2)C(=O)N1)Nc1cccc(Cl)c1 (stereo unspecified),-19,0,98*,27
Cc1ccc(/C=C/C(=O)NCc2ccc3c(c2)OCO3)o1,-2,0,92*,-43
COc1ccc(NC(=O)c2cc3c(s2)CCC3)cc1S(=O)(=O)N1CCOCC1,-2,0,99*,14
O=[N+]([O-])c1ccccc1S(=O)(=O)n1cnc2ccccc21,-7,0,95*,23
CC(C)Cn1c(/C=N/Nc2nc3ccccc3[nH]2)nc2ccccc21,·,23*,·,24
CCc1nnc2n1N=C(c1ccc(Br)cc1)CS2,-14,-10,5,2
O=C(/C=C/c1ccc(-c2ccccc2[N+](=O)[O-])o1)c1ccc(Br)cc1,2,1,-5,-6
Cc1cc(C)cc(C(=O)N(Cc2ccco2)c2c(N)n(Cc3ccccc3)c(=O)[nH]c2=O)c1,1,·,2,·
O=C(CC(=O)N/N=C/c1ccc(O)cc1)N/N=C/c1ccc(O)cc1,-7,0,99*,-4
COc1ccc(C(=O)NCC(=O)OCC(=O)Nc2ncc(Cl)cc2Cl)cc1[N+](=O)[O-],-12,·,·,·
CC(=O)Nc1ccc(S(=O)(=O)NNC(=S)NCC2CCCO2)cc1 (stereo unspecified),-7,-1,90*,-3
CCN(CC)c1ccc(CNc2ccc(Br)cn2)cc1,-7,2,·,16
CC(C)NC(=O)N(C)C[C@H]1Oc2ccc(NS(=O)(=O)c3ccc(F)cc3)cc2C(=O)N([C@H](C)CO)C[C@@H]1C,-13,·,1,·
Cc1ccc(C(=O)CC(SCC(=O)O)c2ccc([N+](=O)[O-])cc2)cc1 (stereo unspecified),27,0,99*,8
SMILES,SUMO Mot1 rescue,HIF activator,ALR inh,AI-2 QS mod
NS(=O)(=O)c1cccc(NC(=O)CSc2nnc3n2CCCCC3)c1,18,·,-2,·
Cc1cc(NS(=O)(=O)c2ccc(NC(=O)c3cnc(Cl)c(Cl)c3)cc2)nc(C)n1,-1,·,99*,·
CCOc1ccc(C(=O)Nc2ccc3[nH]ncc3c2)cc1,319,-12,-9,29
COCc1cc(CNC(=O)C2CCC(=O)N(Cc3cccc(OC)c3)C2)[nH]n1 (stereo unspecified),·,0,·,-2
Cc1ccc(C)c(S(=O)(=O)Nc2cc3c4c(c2)CCC(=O)N4CCC3)c1,-14,1,2,-8
COC(=O)/C=C/S(=O)(=O)c1ccc(NC(C)=O)cc1,-10,0,98*,?
C=CCOc1c(Br)cc(/C=N/Nc2ccc(C(=O)O)cc2)cc1OCC,-13,1,97*,-49
CCOC(=O)c1cnc2ccc(OC)cc2c1Nc1ccc(N2CCN(C)CC2)cc1,-27,-21,99*,10
Cc1ccc(S(=O)(=O)c2nc(-c3ccccc3Cl)oc2N(C)C)cc1,6,56*,·,34
O=C(Nc1ccncc1)c1ccc2ncsc2c1,13,1,98*,10
CCOc1ccc(NC(=O)CSc2nnc(-c3ccco3)n2C)cc1,-25,0,-5,28
CSCCCc1cn([C@@H](CO)C(=O)NCCCCCCCCCCC(=O)N2CCNCC2)nn1,133,-5,9,-1
COc1ccc(NC(=S)Nc2ccc3snnc3c2)cc1,5,6,97*,-10
O=C(c1ccc(OC2CCN(CCc3ccccc3)CC2)cc1)N1CCCCC1CCCO (stereo unspecified),-14,0,-2,18
COc1ccccc1N1CCN(C(=O)C2CCN(S(=O)(=O)c3ccccc3F)CC2)CC1,-2,·,0,·
CCC(=O)Nc1ccc(-c2csc(NNC(C)=O)n2)cc1,-20,0,99*,1
COc1cnc(-c2ccccn2)nc1Oc1c(C)cccc1C,43,-1,64,22
Cc1ccc2c(c1)c1c(n2CC(O)CN2CCC(C)CC2)CCCC1 (stereo unspecified),3,0,93*,8
Cc1nn(C(=O)c2cccnc2)c(C)c1Sc1ccccc1,-3,103*,·,39
CCOc1cc(/C=N/n2cnnc2)ccc1O,-6,1,99*,6
O=C1C=C(c2ccc(F)nc2)C[C@@H](c2ccc3c(c2)OCO3)C1,-2,·,-17,·
COc1cccc(NC(=O)CSc2ccccn2)c1,-14,2,90*,7
CC1(CCc2ccccc2)NC(=O)N(CC(=O)Nc2ccc(OC(F)F)cc2)C1=O (stereo unspecified),7,·,-6,·
COC(=O)c1sc(-c2ccc(Cl)cc2)cc1NC(=O)c1ccccc1C(=O)O,-4,1,97*,25
CCN(CC(=O)Nc1c(F)cccc1F)C(=O)c1ccc(N2CCCCC2)c([N+](=O)[O-])c1,4,0,1,13
O=C(CSc1nc2nn(-c3ccccc3)c(=O)c-2c2n1CCCCC2)c1ccc(O)c(O)c1,6,·,92*,·
COc1ccc(S(=O)(=O)Nc2ccc3c(c2)C(=O)N([C@H](C)CO)C[C@H](C)[C@@H](CN(C)C(=O)Nc2ccccc2)O3)cc1,-15,·,-5,·
CN(Cc1ccccc1)C(=O)c1ccc(NC(=O)C2CCN(C(=O)OC(C)(C)C)CC2)cc1,20,·,-1,·
COc1cccc(N(CC(=O)N2CCCCCC2)S(C)(=O)=O)c1,0,-1,-2,13
